# Marburg entry inh: blocks Marburg virus binding to or entry into cells; Marburg virus pseudotyped entry inhibition, cell reporter; Potency, µM (highest dose often 37.8 µM), for the others: at the top dose activity change, negative = inhibition, usual class: inhibitors; 300,000 tested, 1.8% active; AID 540276; calls by dose curve; tested in HEK293 cells; also: potency is read from the fitted curve at half-maximal effect
# HCMV inh: inhibitors of human cytomegalovirus. activity change, negative = inhibition, % at 57.5 µM. 410,000 tested, 4.5% active. HFF cells, HCMV-luciferase reporter, 72 h; active compounds read low; in the data active = activity change below about -60%; inconclusive = no clear call, values can overlap the other calls; inactive = above about -39%
#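 Luciferase read-out from HCMV-luciferase-infected HFFs (MOI 1 PFU/cell) 72 h post infection at 37C; compounds added after 16 h cell attachment; activity normalized between buffer-only basal and Salinomycin (10uM) inhibitor controls.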
# Pf growth 96h: inhibits malaria parasite growth, 96 h. AID 504834. 320,000 tested, 6.9% active. Potency, µM (series often up to 28.7 µM), for inactives: at the highest dose activity change, negative = inhibition, hits mostly inhibitors. P. falciparum luciferase reporter growth, 96 h; also: potency is read from the fitted curve at half-maximal effect
#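 P. falciparum expressing integrated firefly luciferase grown in erythrocytes (2% hematocrit, 0.05% parasitemia final) with compounds for 96 hours at 37 C, 5% CO2. Growth inhibition read as loss of luminescence after adding luciferase detection reagent.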
# Lassa entry inh: Lassa virus entry inhibition; Potency, µM (doses to about 37.9 µM), for inactives: at the highest dose activity change, negative = inhibition, actives largely listed as inhibitors; 300,000 tested, 1.2% active; Lassa virus pseudotype entry inhibition, cell reporter; calls by dose curve; tested in HEK293 cells; also: potency is read from the fitted curve at half-maximal effect; nearly all actives have a fitted effect of over 50% in size
# Pf growth 48h: inhibits P. falciparum growth in the first generation, 48 h | P. falciparum luciferase growth in erythrocytes, 48 h | AID 504832 | Potency, µM (top dose mostly 28.7 µM), for the others: at the highest dose activity change, negative = inhibition, hits mostly inhibitors | 310,000 tested, 5.9% active; also: potency is read from the fitted curve at half-maximal effect
#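 Luciferase-expressing parasites in RBCs, 2% Hct / 0.1% parasitemia final; RPMI 1640 + 0.5% Albumax; 37 C, 5% CO2, one generation; luminescence read-out, lower signal = inhibition.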
# HCV inhibitor: inhibitors of hepatitis C virus infection | Huh7.5.1 HCVcc-Cre infection, luciferase reporter, 44 h | Potency, µM (titrated, usually from 41.8 µM), inactives show top-dose activity change, negative = inhibition, hits mostly inhibitors | 340,000 tested, 3.4% active | AID 651820; also: potency is read from the fitted curve at half-maximal effect
#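 HCVcc-Cre virus at an moi near 0.5 was added right after compound to cells cultured 4 h from seeding (1,000 cells/well). Luciferase activity was determined 44 h later, 15 min after substrate addition at RT.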
# * = called active by the depositor; i = inactive; ? = inconclusive; . = no result shown; [ ] = remark or other dose. Most compounds without a hit are left out; they make up all but 14% or so of the library. Unless noted, calls follow the shape of the dose curve; as a rule, active = well fitted inhibition curve with a large enough effect; inconclusive = small, poorly fitted or top-dose-only effect, or another doubt; inactive = no such curve, though single readings can be large or run the other way. % is scaled to controls: 0 for no effect and ±100 for the full control effect.
SMILES,Marburg entry inh,HCMV inh,Pf growth 96h,Lassa entry inh,Pf growth 48h,HCV inhibitor
COc1ccc2cc(C(=O)C3CCCN(Cc4cnc(N5CCOCC5)s4)C3)ccc2c1 (stereo not drawn),?,-65.3*,2.5%,-29.2%[46.1 µM],?,?
COc1ccc(-c2c(N)cnc(C(=O)O)c2C)c(OCc2ccccc2)c1OC,.,1.3,.,.,.,.
Cc1cc(SCC(=O)N/N=C/c2ccc(O)cc2O)c(C)cc1Br,?,-83.4*,.,4.61µM*,?,?
CCCC1CC(C(=O)NC(C(C)Cl)C2OC(SC)C(O)C(O)C2O)N(C)C1 (stereo not drawn),.,1.6,0.0029µM*,.,0.0828µM*,-18.1%
COCCn1c(=NC(=O)c2ccc(S(=O)(=O)N3CCc4ccccc4C3)cc2)sc2cc(S(N)(=O)=O)ccc21,13.7%,-19.4,7.38µM*,3.5%,?,1.4%
Cc1ccc(NC(=O)N2CCN(c3nnc(C)c4c(C)n(-c5ccccc5)nc34)CC2)cc1Cl,.,-21.9,.,-28.7%[46.1 µM],.,.
Nc1ccccc1C(=O)NNC1=C(C(=O)C(F)(F)F)CCC1,6.1%[46.1 µM],-85.0*,59.1%,-20.8%,?,?
CCOC(=O)C1(CCOc2ccccc2)CCN(Cc2ccc3nonc3c2)CC1,5.2%[46.1 µM],-14.4,10.5%,5.8%,?,10µM*
COC(=O)CCN1CCSCCS1(=O)=O,.,-10.9,.,.,.,.
C#CCOCCOCCOCCNc1nc(N2CCN(C(=O)[C@H](CCC(=O)O)n3cc(C(N)Cc4ccc(O)cc4)nn3)CC2)nc(N2CCN(C(=O)[C@H](Cc3cc4ccccc4[nH]3)n3cc(C(N)CC(C)C)nn3)CC2)n1 (stereo partly drawn),.,.,3.7%,.,23.7%,.
Cc1ccc(S(=O)(=O)Nc2ccc(-c3nnc(SCc4ccccc4Cl)o3)cc2)cc1,?,-83.5*,?,?,?,5.4%
COC(=O)c1ccc(N2C(c3cc(OC)cc(OC)c3)=Cc3ccc(-c4ccc(C(N)=O)cc4)cc3C2CC(=O)C2CC2)cc1 (stereo not drawn),.,-22.8,.,.,.,.
CCOc1ccc(-n2nc3c(SCCN4CCCC4)nnc(C)c3c2C)cc1,?,?,-6.2%,6.9%,?,10µM*
COc1cccc(CNC23CC4CC(CC(C4)C2)C3)c1OCc1ccccc1,.,?,-14.5%,.,10.4µM*,?
COc1ccc(-c2cccc(C3CC=CC4C3C(=O)N(Cc3ccccc3)C4c3ccc(C(F)(F)F)cc3)c2)cc1 (stereo not drawn),.,-67.3*,7.38µM*,.,6.57µM*,-6.2%
CC[C@@H]1C(=O)[C@H](Cc2ccccc2)[C@H]2CCCC(=O)N3CC[C@@H]1[C@@H]23,.,-20.8,.,.,.,-13.9%
Cc1cc(C)c(S(=O)(=O)NCC(c2cccnc2)N2CCN(Cc3ccccc3)CC2)c(C)c1 (stereo not drawn),.,-17.9,47.4%,.,?,-24.8%
CCC1SC(=Nc2cccc(C)c2)NC1=O (stereo not drawn),17.6%[46.1 µM],11.3,10.4µM*,10.6%[46.1 µM],19.1%,6.5%
Cc1ccc(N2C(=O)CN(Cc3sccc3C)C2=S)cc1C,4.5%,?,-9.5%,-7.7%,11.7µM*,-3.7%
Cc1c(C(=O)Nc2ccc(Br)cc2)cnn1C,8.2%,117.7,181.8%,?,174.0%,8.4%
COc1cc2nc(Nc3ccc(C)c(C)c3)nc(N)c2cc1OC,?,?,0.9%,1.4%[46.1 µM],0.522µM*,?
COC1OC(COC(=O)c2ccccc2)C(OC(=O)c2ccccc2)C1OC(=O)c1ccccc1 (stereo not drawn),.,-26.5,?,.,?,-0.8%
COc1ccc(S(=O)(=O)N2CCCCCC2)cc1C(=O)N1CCN(c2ccccc2C)CC1,.,6.8,5.86µM*,.,11.7µM*,?
CCOC(=O)CN1C(=O)Nc2ccc(Br)cc2C1c1ccccc1 (stereo not drawn),-29.7%,19.7,154.1%,?,-12.3%,-23.7%
COc1ccc(-c2n[nH]c(C)c2-c2cnn(-c3ccccc3)c2)c(O)c1,?,61.2,i,-16.0%,-16.1%,-21.8%
SMILES,Marburg entry inh,HCMV inh,Pf growth 96h,Lassa entry inh,Pf growth 48h,HCV inhibitor
N#Cc1ccc(C(=O)N2CCCCC2c2cc(C(=O)NCc3ccccc3)no2)cc1 (stereo not drawn),.,-3.9,.,.,.,.
O=C(CSC1c2ccccc2-c2ccccc21)N/N=C/c1ccc(C(=O)O)cc1,-15.2%[46.1 µM],-34.0,431.9%,-1.9%[46.1 µM],?,9.9%
COc1ccccc1OCC(=O)Nc1ccc(S(=O)(=O)N2CCCCCC2)cc1,?,80.8,?,8.3%,0.0%,1.58µM*
CCCCOC(=O)Cn1c(-c2ccccc2)nc2ccccc2c1=O,-6.9%,-76.3*,39.0%,8.7%,-6.5%,-2.4%
CN(C)S(=O)(=O)c1ccc(-c2ccccc2)cc1,7.3%,-21.7,?,-2.4%,-16.1%,17.8%
COc1cccc(CNC(=O)C(C)n2ccc3cc(S(=O)(=O)N4CCCC4)ccc32)c1 (stereo not drawn),.,-4.5,?,.,?,?
CCOc1ccc(S(=O)(=O)N2CCN(c3ccccc3)CC2)cc1C(N)=O,?,0.3,.,4.3%[46.1 µM],.,.
CCC(Sc1nc2ncccc2o1)C(=O)Nc1cccc(C)c1 (stereo not drawn),.,7.8,.,?,.,.
COc1ccccc1N1CCN(C(c2cc3cc(C)ccc3[nH]c2=O)c2nnnn2C2CCCC2)CC1 (stereo not drawn),?,-4.3,11.9%,?,?,-12.3%
COc1cc2c(cc1OC)CN(Cc1cc(=O)oc3c(C)c(C)ccc13)CC2,?,-32.1,13.1µM*,-25.1%,-27.3%,?
Cc1ccc2c(n1)sc1c(=O)n(-c3cccc(C(F)(F)F)c3)nnc12,-11.3%[46.1 µM],8.2,.,?,.,.
Cc1ccccc1Cn1c(C)c(CNCCCc2ccccc2)c(C(=O)O)c1C,-32.1%[46.1 µM],12.4,.,?,.,.
CCC[C@@H]1C[C@@H](C(=O)N[C@@H](C2O[C@H](SC)[C@H](O)[C@@H](O)[C@H]2O)[C@H](C)Cl)N(C)C1 (stereo partly drawn),.,.,?,.,?,-4.1%
COc1ccc(NS(=O)(=O)c2cc3c4c(c2)CCN4C(=O)CC3)c(OC)c1,?,50.6,-12.7%,?,-5.4%,-4.5%
O=S(=O)(Nc1nc2ccccc2nc1-[n+]1cccc(N=C([O-])c2ccccc2Cl)c1)c1ccccc1,.,.,8.28µM*,.,8.28µM*,.
COC(=O)N1c2ccccc2CCc2ccccc21,?,-19.3,36.0%,-14.9%,7.38µM*,?
COc1cccc(NC(=O)c2cccc(N3C(=O)C4CCC(C)CC4C3=O)c2)c1 (stereo not drawn),-1.7%[46.1 µM],-34.1,4.15µM*,-0.6%[46.1 µM],2.33µM*,-2.7%
COc1cc(NC(=O)c2cc(-c3ccc(Cl)c(Cl)c3)on2)cc(OC)c1OC,-3.8%[46.1 µM],-18.0,.,?,.,.
CCc1cc(C(=O)c2ccc(Br)cc2)c(NC(=O)CN(CC)CC)s1,.,3.9,8.28µM*,.,5.86µM*,-23.4%
CCc1ccc(NC(=O)C2CCCN2S(=O)(=O)c2ccc3c(c2)CCCC(=O)N3)cc1 (stereo not drawn),.,-33.7,.,-9.6%[46.1 µM],.,.
